PubChem BioAssay AID1159580 (chemical genetic matrix, 2015)
Several values for one entry are separate records, joined by “and”; a condition that tells them apart may be missing. Equal values may be shown once. The whole screen tested about 5,500 compounds, of which about 2,000 (36%) were called active. Roughly 18% stayed inconclusive and do not appear here. No stated cut-off is given here; in the data, active means normalized growth mostly below about 0.91 (no sharp cut-off); inconclusive means no clear call, values can overlap the other calls; inactive means mostly above about 0.92. The list shows a part of the results.

Experiment: chemical genetic growth profiling, strain panel (AID 1159580);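 further: tested at 20 µM; growth read once vehicle control cultures reached saturation at 30 °C; 1 = growth at the plate median or of vehicle wells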
Details: S. cerevisiae deletion strains, growth OD

Measured: normalized growth

ClC1=C(Cl)C2(Cl)C3C4C=CC(C4)C3C1(Cl)C2(Cl)Cl (configuration not stated)
inactive: locus YAL013W, strain DEP1, stronger effect = lower value 0.989 | locus YAL021C, strain ccr4, stronger effect = lower value 0.987 | locus YAL026C, strain drs2, stronger effect = lower value 0.993 | locus YAL030W, strain snc1, stronger effect = lower value 1 | locus YBL061C, strain skt5, stronger effect = lower value 1.01 | locus YBR009C, strain hhf1, stronger effect = lower value 0.992 | locus YBR021W, strain FUR4, stronger effect = lower value 1 | locus YBR023C, strain chs3, stronger effect = lower value 0.997 | locus YBR171W, strain sec66, stronger effect = lower value 0.988 | locus YBR229C, strain ROT2, stronger effect = lower value 0.997 | locus YBR231C, strain swc5, stronger effect = lower value 1 | locus YBR279W, strain paf1, stronger effect = lower value 1.01 | locus YCL011C, strain gbp2, stronger effect = lower value 0.999 | locus YCL016C, strain dcc1, stronger effect = lower value 0.999 | locus YCL029C, strain bik1, stronger effect = lower value 0.972 | locus YCL061C, strain MRC1, stronger effect = lower value 0.993 | locus YCL069W, strain vba3, stronger effect = lower value 0.997 | locus YCR088W, strain abp1, stronger effect = lower value 0.991 | locus YDL005C, strain med2, stronger effect = lower value 0.999 | locus YDL035C, strain GPR1, stronger effect = lower value 0.949 | locus YDL040C, strain nat1, stronger effect = lower value 0.998 | locus YDL074C, strain BRE1, stronger effect = lower value 0.969 | locus YDL101C, strain DUN1, stronger effect = lower value 0.993 | locus YDL134C, strain PPH21, stronger effect = lower value 0.992 | locus YDL185W, strain tfp1, stronger effect = lower value 1 | locus YDL192W, strain arf1, stronger effect = lower value 0.997 | locus YDR001C, strain nth1, stronger effect = lower value 0.996 | locus YDR069C, strain doa4, stronger effect = lower value 0.99 | locus YDR101C, strain arx1, stronger effect = lower value 1 | locus YDR137W, strain rgp1, stronger effect = lower value 0.956 | locus YDR150W, strain NUM1, stronger effect = lower value 1 | locus YDR159W, strain sac3, stronger effect = lower value 0.901 | locus YDR162C, strain NBP2, stronger effect = lower value 1 | locus YDR195W, strain ref2 0.955 | locus YDR297W, strain sur2, stronger effect = lower value 1 | locus YDR318W, strain mcm21, stronger effect = lower value 0.981 | locus YDR334W, strain swr1, stronger effect = lower value 0.993 | locus YDR335W, strain msn5, stronger effect = lower value 1 | locus YDR388W, stronger effect = lower value 0.985 | locus YDR392W, strain spt3, stronger effect = lower value 1 | locus YDR502C, strain sam2, stronger effect = lower value 0.994 | locus YEL003W, strain gim4, stronger effect = lower value 1 | locus YEL037C, strain rad23, stronger effect = lower value 1 | locus YEL061C, strain CIN8 (second series), stronger effect = lower value 1 | locus YEL061C, strain CIN8, stronger effect = lower value 1 | locus YER015W, strain faa2, stronger effect = lower value 1 | locus YER016W, strain bim1, stronger effect = lower value 0.994 | locus YER110C, stronger effect = lower value 0.99 | locus YER111C, strain swi4, stronger effect = lower value 1 | locus YER155C, strain BEM2 (second series), stronger effect = lower value 0.998 | locus YER155C, strain BEM2, stronger effect = lower value 0.978 | locus YER167W, strain BCK2, stronger effect = lower value 0.977 | locus YFR010W, strain ubp6, stronger effect = lower value 0.988 | locus YGL078C, strain dbp3, stronger effect = lower value 1 | locus YGL086W, strain mad1, stronger effect = lower value 0.967 | locus YGL167C, strain pmr1, stronger effect = lower value 0.983 | locus YGL173C, strain kem1, stronger effect = lower value 0.992 | locus YGL227W, strain vid30, stronger effect = lower value 0.996 | locus YGL240W, strain doc1, stronger effect = lower value 0.981 | locus YGL248W, strain PDE1, stronger effect = lower value 0.997 | locus YGL253W, strain hxk2, stronger effect = lower value 0.983 | locus YGR078C, strain PAC10, stronger effect = lower value 1.01 | locus YGR135W, strain pre9, stronger effect = lower value 0.982 | locus YGR229C, strain SMI1, stronger effect = lower value 0.952 | locus YGR252W, strain gcn5, stronger effect = lower value 0.961 | locus YHR013C, strain ard1, stronger effect = lower value 1.08 | locus YHR027C, strain rpn1, stronger effect = lower value 0.988 | locus YHR030C, strain SLT2, stronger effect = lower value 1 and 0.976 | locus YHR079C, strain IRE1 (second series), stronger effect = lower value 0.983 | locus YHR079C, strain IRE1, stronger effect = lower value 0.979 | locus YHR094C, strain hxt1, stronger effect = lower value 1 | locus YHR129C, strain ARP1, stronger effect = lower value 1 | locus YHR142W, strain chs7, stronger effect = lower value 1.01 | locus YHR200W, strain rpn10, stronger effect = lower value 0.99 | locus YIL066C, strain RNR3, stronger effect = lower value 0.941 | locus YIL073C, strain SPO22, stronger effect = lower value 0.874 | locus YIL125W, strain kgd1, stronger effect = lower value 1 | locus YIR030C, strain dcg1, stronger effect = lower value 0.991 | locus YJL092W, strain hpr5, stronger effect = lower value 0.992 | locus YJL095W, strain BCK1 (second series), stronger effect = lower value 0.994 | locus YJL095W, strain BCK1, stronger effect = lower value 1.01 and 1.03 | locus YJL115W, strain asf1, stronger effect = lower value 0.989 | locus YJL134W, strain LCB3, stronger effect = lower value 0.999 | locus YJL154C, strain vps35, stronger effect = lower value 0.992 | locus YJL164C, strain tpk1, stronger effect = lower value 0.981 | locus YJL166W, strain qcr8, stronger effect = lower value 0.99 | locus YJL168C, strain set2, stronger effect = lower value 0.991 | locus YJL187C, strain SWE1 (second series), stronger effect = lower value 1 | locus YJL187C, strain SWE1, stronger effect = lower value 1.01 | locus YJR043C, strain POL32, stronger effect = lower value 0.981 | locus YJR066W, strain TOR1, stronger effect = lower value 0.975
active: locus YJL129C, strain trk1, stronger effect = lower value 0.85
